Test results reported in the supplement of paper PMC8728848.
Shown is part of a subset that was picked to be rich in the strongest signals.

Tests used:
Assay in all cases: glycan array binding signal (z-score within array); higher = stronger binding
Conditions in all cases: glycan notation: IUPAC condensed, linker removed
[1] = target: Fuc(a1-2)Gal(b1-3)GlcNAc(b1-3)[Fuc(a1-2)Gal(b1-3)GlcNAc(b1-6)]GalNAc
Outline: (§1)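 Negative Z-scores can be read as non-binding. The Z-score is calculated within each array and then averaged across arrays of one protein sequence at different concentrations or buffers and across linkers. Arrays, 3228 in all, were curated from the Consortium for Functional Glycomics database and kept only where the protein sequence was available.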

[2] = target: Fuc(a1-2)Gal(b1-4)GlcNAc(b1-3)Gal(b1-4)GlcNAc
Outline: as §1

[3] = target: Fuc(a1-2)[Gal(a1-3)]Gal(b1-4)Glc
Outline: as §1

[4] = target: Fuc(a1-2)[Gal(a1-3)]Gal(b1-4)[Fuc(a1-3)]GlcNAc
Outline: as §1

[5] = target: Fuc(a1-2)[GalNAc(a1-3)]Gal(b1-3)GlcNAc(b1-6)GalNAc
Outline: as §1

[6] = target: Fuc(a1-2)[GalNAc(a1-3)]Gal(b1-4)Glc
Outline: as §1

[7] = target: Gal(a1-3)Gal(b1-4)[Fuc(a1-3)]GlcNAc
Outline: as §1

Gal(a1-4)GlcNAc = target: Gal(a1-4)GlcNAc
Outline: as §1

Gal(a1-6)Glc = target: Gal(a1-6)Glc
Outline: as §1

[8] = target: Gal(b1-3)GlcNAc(a1-6)Gal(b1-4)GlcNAc
Outline: as §1

[9] = target: Gal(b1-3)GlcNAc(b1-3)Gal(b1-3)GlcNAc
Outline: as §1

[10] = target: Gal(b1-3)GlcNAc(b1-3)Gal(b1-4)GlcNAc(b1-3)Gal(b1-4)GlcNAc(b1-2)[Gal(b1-3)GlcNAc(b1-3)Gal(b1-4)GlcNAc(b1-3)Gal(b1-4)GlcNAc(b1-6)]Man(a1-6)[Gal(b1-3)GlcNAc(b1-3)Gal(b1-4)GlcNAc(b1-3)Gal(b1-4)GlcNAc(b1-2)Man(a1-3)]Man(b1-4)GlcNAc(b1-4)[Fuc(a1-6)]GlcNAc
Outline: as §1

Gal(b1-3)GlcNAc6S = target: Gal(b1-3)GlcNAc6S
Outline: as §1

[11] = target: Gal(b1-4)GlcNAc(b1-2)[Gal(b1-4)GlcNAc(b1-6)]Man(a1-6)[Gal(b1-4)GlcNAc(b1-2)Man(a1-3)]Man(b1-4)GlcNAc(b1-4)GlcNAc
Outline: as §1

[12] = target: Gal(b1-4)GlcNAc(b1-3)Gal(b1-4)GlcNAc(b1-3)Gal(b1-4)GlcNAc(b1-2)Man(a1-3)[Gal(b1-4)GlcNAc(b1-3)Gal(b1-4)GlcNAc(b1-3)Gal(b1-4)GlcNAc(b1-2)Man(a1-6)]Man(b1-4)GlcNAc(b1-4)[Fuc(a1-6)]GlcNAc
Outline: as §1

[13] = target: Gal(b1-4)GlcNAc(b1-3)Gal(b1-4)GlcNAc(b1-3)Gal(b1-4)GlcNAc(b1-2)[Gal(b1-4)GlcNAc(b1-3)Gal(b1-4)GlcNAc(b1-3)Gal(b1-4)GlcNAc(b1-6)]Man(a1-6)[Gal(b1-4)GlcNAc(b1-3)Gal(b1-4)GlcNAc(b1-3)Gal(b1-4)GlcNAc(b1-2)Man(a1-3)]Man(b1-4)GlcNAc(b1-4)[Fuc(a1-6)]GlcNAc
Outline: as §1

[14] = target: Gal(b1-4)GlcNAc(b1-3)Gal(b1-4)GlcNAc(b1-3)Gal(b1-4)GlcNAc(b1-3)Gal(b1-4)GlcNAc(b1-2)Man(a1-3)[Gal(b1-4)GlcNAc(b1-3)Gal(b1-4)GlcNAc(b1-3)Gal(b1-4)GlcNAc(b1-3)Gal(b1-4)GlcNAc(b1-2)Man(a1-6)]Man(b1-4)GlcNAc(b1-4)GlcNAc
Outline: as §1

[15] = target: Gal(b1-4)GlcNAc(b1-3)Gal(b1-4)GlcNAc(b1-3)Gal(b1-4)GlcNAc(b1-3)Gal(b1-4)GlcNAc(b1-2)Man(a1-3)[Gal(b1-4)GlcNAc(b1-3)Gal(b1-4)GlcNAc(b1-3)Gal(b1-4)GlcNAc(b1-3)Gal(b1-4)GlcNAc(b1-2)Man(a1-6)]Man(b1-4)GlcNAc(b1-4)[Fuc(a1-6)]GlcNAc
Outline: as §1

[16] = target: Gal(b1-4)GlcNAc(b1-3)Gal(b1-4)GlcNAc(b1-3)Gal(b1-4)GlcNAc(b1-3)Gal(b1-4)GlcNAc(b1-2)[Gal(b1-4)GlcNAc(b1-3)Gal(b1-4)GlcNAc(b1-3)Gal(b1-4)GlcNAc(b1-3)Gal(b1-4)GlcNAc(b1-6)]Man(a1-6)[Gal(b1-4)GlcNAc(b1-3)Gal(b1-4)GlcNAc(b1-3)Gal(b1-4)GlcNAc(b1-3)Gal(b1-4)GlcNAc(b1-2)Man(a1-3)]Man(b1-4)GlcNAc(b1-4)[Fuc(a1-6)]GlcNAc
Outline: as §1

[17] = target: Gal(b1-4)GlcNAc(b1-3)Gal(b1-4)GlcNAc(b1-3)Gal(b1-4)GlcNAc(b1-3)Gal(b1-4)GlcNAc(b1-3)Gal(b1-4)GlcNAc(b1-2)Man(a1-3)[Gal(b1-4)GlcNAc(b1-3)Gal(b1-4)GlcNAc(b1-3)Gal(b1-4)GlcNAc(b1-3)Gal(b1-4)GlcNAc(b1-3)Gal(b1-4)GlcNAc(b1-2)Man(a1-6)]Man(b1-4)GlcNAc(b1-4)GlcNAc
Outline: as §1

[18] = target: Gal(b1-4)GlcNAc(b1-3)Gal(b1-4)GlcNAc(b1-3)Gal(b1-4)GlcNAc(b1-3)Gal(b1-4)GlcNAc(b1-3)Gal(b1-4)GlcNAc(b1-2)Man(a1-3)[Gal(b1-4)GlcNAc(b1-3)Gal(b1-4)GlcNAc(b1-3)Gal(b1-4)GlcNAc(b1-3)Gal(b1-4)GlcNAc(b1-3)Gal(b1-4)GlcNAc(b1-2)Man(a1-6)]Man(b1-4)GlcNAc(b1-4)[Fuc(a1-6)]GlcNAc
Outline: as §1

[19] = target: Gal(b1-4)GlcNAc(b1-3)Gal(b1-4)GlcNAc(b1-3)Gal(b1-4)GlcNAc(b1-3)Gal(b1-4)GlcNAc(b1-3)Gal(b1-4)GlcNAc(b1-2)[Gal(b1-4)GlcNAc(b1-3)Gal(b1-4)GlcNAc(b1-3)Gal(b1-4)GlcNAc(b1-3)Gal(b1-4)GlcNAc(b1-3)Gal(b1-4)GlcNAc(b1-6)]Man(a1-6)[Gal(b1-4)GlcNAc(b1-3)Gal(b1-4)GlcNAc(b1-3)Gal(b1-4)GlcNAc(b1-3)Gal(b1-4)GlcNAc(b1-3)Gal(b1-4)GlcNAc(b1-2)Man(a1-3)]Man(b1-4)GlcNAc(b1-4)[Fuc(a1-6)]GlcNAc
Outline: as §1

[20] = target: Gal(b1-4)GlcNAc(b1-3)Gal(b1-4)GlcNAc(b1-3)Gal(b1-4)GlcNAc(b1-3)Gal(b1-4)GlcNAc(b1-3)Gal(b1-4)GlcNAc(b1-3)Gal(b1-4)GlcNAc(b1-2)Man(a1-3)[Gal(b1-4)GlcNAc(b1-3)Gal(b1-4)GlcNAc(b1-3)Gal(b1-4)GlcNAc(b1-3)Gal(b1-4)GlcNAc(b1-3)Gal(b1-4)GlcNAc(b1-3)Gal(b1-4)GlcNAc(b1-2)Man(a1-6)]Man(b1-4)GlcNAc(b1-4)GlcNAc
Outline: as §1

B1: Gal 3C (Homo sapiens), P17931 (protein)
chain: YGAPAGPLIVPYNLPLPGGVVPRMLITILGTVKPNANRIALDFQRGNDVAFHFNPRFNENNRRVIVCNTKLDNNWGREERQSVFPFESGKPFKIQVLVEPDHFKVAVNDAHLLQYNHRVKKLNEISKLGISGDIDLTSASYTMI
For B1, the “glycan array binding signal (z-score)” value [1] was -0.212, the “glycan array binding signal (z-score)” value [2] was 1.07 and the “glycan array binding signal (z-score)” value [3] was -0.106. For the same binder, the “glycan array binding signal (z-score)” value [4] was -0.196, the “glycan array binding signal (z-score)” value [5] was -0.229 and the “glycan array binding signal (z-score)” value [6] was -0.117. For the same binder, the “glycan array binding signal (z-score)” value [7] was -0.259, the “glycan array binding signal (z-score)” value (Gal(a1-4)GlcNAc) was -0.295 and the “glycan array binding signal (z-score)” value (Gal(a1-6)Glc) was -0.222. The “glycan array binding signal (z-score)” value [8] was -0.269, the “glycan array binding signal (z-score)” value [9] was -0.068 and the “glycan array binding signal (z-score)” value [10] was 1.95. The “glycan array binding signal (z-score)” value (Gal(b1-3)GlcNAc6S) was -0.277, the “glycan array binding signal (z-score)” value [11] was -0.222 and the “glycan array binding signal (z-score)” value [12] was 4.24. The “glycan array binding signal (z-score)” value [13] was 4.41, the “glycan array binding signal (z-score)” value [14] was 5.03 and the “glycan array binding signal (z-score)” value [15] was 4.24. The “glycan array binding signal (z-score)” value [16] was 4.44, the “glycan array binding signal (z-score)” value [17] was 4.06 and the “glycan array binding signal (z-score)” value [18] was 6.46. The “glycan array binding signal (z-score)” value [19] was 6.39 and the “glycan array binding signal (z-score)” value [20] was 4.39.
